The panel holds about 79,000 compounds, 15% with a hit somewhere; the sample as a whole holds those more often. A number with no mark means an inactive call. Activity calls are given as the source filed them. Rule as the data show it: active = growth inhibition above about 70%; inactive = the rest.
Assay: NCI Yeast Anticancer Drug Screen. Data for the wt2 strain (AID 169);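 also: 0% = growth of vehicle-treated yeast cultures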
Settings: S. cerevisiae wt2 strain growth inhibition, stronger effect = higher value
Method: Growth inhibition of yeast strains with defined genetic alterations is measured as a screen for potential anti-cancer activity. Selected strains with alterations in DNA damage repair or cell cycle control were exposed to compounds and growth inhibition was measured relative to vehicle treated controls. The strain used in this assay is wt2

Compound	growth inhibition (at 1.2 µM) [%]	growth inhibition (at 3.7 µM) [%]	growth inhibition (at 11.0 µM) [%]	growth inhibition (at 33.0 µM)	growth inhibition (at 100.0 µM)
CCC(=O)Oc1ccc(/C=N/NC(N)=S)nc1	2	7	16	35%	34%
CN(C)CCNc1cccc2sc3ccc(O)cc3c(=O)c12	1	-2	0	1%	4%
C=Cc1cnc([N+](=O)[O-])n1C	-31	-43	-34	63%	96% (active)
C(=N/NC1=NCCN1)/c1c2ccccc2c(/C=N\NC2=NCCN2)c2ccccc12	-4	-6	11	79% (active)	86% (active)
S=C(S)NCC1CCC(CNC(=S)S)CC1 (stereo not given)	-15	-20	-13	28%	83% (active)
Cc1ccc(S(=O)(=O)N(C)c2ccc(Cl)cc2C2=NCCc3ccccc32)cc1	-25	-40	-19	6%	94% (active)
CCOC(=O)CNC(=O)c1[nH]cnc1/N=N/N(C)C	-2	1	0	1%	97% (active)
COC(=O)/C=C1/OC(c2ccc(Br)cc2)=C(Br)C1=O	-25	-22	-20	76% (active)	95% (active)
